Out of some 210,000 compounds screened, about 5,900 (2.8%) were called active. Inconclusive results (about 5%) are left out. The call rests on the fitted dose curve; in most records, active means well fitted activation curve with a large enough effect; inconclusive means small, poorly fitted or top-dose-only effect; inactive means no such curve, though single readings can be large or run the other way. What follows is part of a selection rich in actives, with near analogues and random picks from the rest.
Assay: qHTS Assay for Enhancers of SMN2 Splice Variant Expression; further: nearly all actives have a fitted effect of over 55% in size; on activity change, positive = activation: % of control where 0% means no effect
Settings: HEK293 SMN2-luciferase splicing reporter, luminescence, 30-36 h; series mostly up to 46.1 µM; activity change, positive = activation: at the top concentration
From the text: NIH Chemical Genomics Center [NCGC] NIH Molecular Libraries Probe Production centers Network [MLPCN] MLPCN Grant: R03 MH084179-01 Assay Submitter (PI): Elliot Androphy NCGC Assay Overview: Spinal muscular atrophy (SMA) is caused by insufficient levels of the survival motor neuron protein SMN. The SMN locus on chromosome 5q13 contains two inverted copies of SMN called SMN1 and SMN2 which are 99% identical at the amino acid level. SMN1 is a fully functional protein and SMN2 skips exon 7 90% of the time. Skipping of exon 7 produces non-functional protein product. 10% of the SMN2 protein includes exon 7 and is fully functional. In the SMA disease state, mutations in the SMN1 locus are the cause of the disease state. Because only 10% of SMN2 is of the fully functional form, it is not sufficient to overcome the deficiency produced by the loss of the SMN1 product. A therapy that either increase the amount of SMN2 product made or to increase the inclusion of exon 7 has been proposed for the treatment of SMA. We have designed an assay to identify small molecules that can increase the amount of functional SMN2 product by appending a luciferase reporter gene after the native SMN2 gene, such that inclusion of exon 7 in the expressed product places the luciferase sequence in frame, thus generating functional luciferase enzyme.
NCGC Assay Protocol Summary: This screen utilizes a luciferase reporter gene assay, combining the promoter and splicing based cassettes in tandem with the major portion of the native SMN2 cDNA, and then transfected into HEK293 cells. Compounds that increase luciferase signal presumably enhance expression of the functional SMN2 splice variant. Passaging media contained DMEM w/ glutamax (+phenol red) 10% FCS, 1x pen/strep, 200 ug/ml hygro, 1x sodium pyruvate. Assay media contained DMEM w/ glutamax (-phenol red) 10% FCS, 1x pen strep, 1x pyruvate Sequence, Parameter, Value, Description (1) Cells, […], 2000 cells/well, 1536 TC treated White solid bottom plate (2) Time, 10-12 hours, 37C 5% CO2 (3) Compound, 23 nl, MLSMR Library (4) Control Compound, 23 nL, Sodium butyrate st 4.5mM (final) conc (5) Time, 30-36 hours, 37C 5% CO2 (6) Reagent, 3 ul, One Glo (TM) from Promega (7) Time, 5-15 minutes, Room temp (8) Detector, Viewlux: luminescent read, 60 second integration, high speed 2x binning Keywords: Spinal muscular atrophy, SMA, SMN2, high throughput screening, MLSMR, MLPCN, NIH Roadmap, qHTS and NCGC
Potency means the concentration at half of the fitted maximal effect.

| Compound | Potency | activity change, positive = activation |
| --- | --- | --- |
| CC(=O)Oc1ccccc1C(=O)Nc1ncc([N+](=O)[O-])s1 | 12.6 µM (active) | – |
| O=C(Nc1cccc(OC(=O)N2CCCCC2)c1)N1CCOCC1 | – | -21.1% (inactive) |
| C[N+](C)(C)CCOP(=O)([O-])OC[C@H](O)CO | – | -39.5% (inactive) |
| O=C(OCC(=O)c1cccs1)C1=COCCO1 | 14.1 µM (active) | – |
| O=C(Nc1cccc(F)c1)N1CC[C@@]2(CCCN(C(=O)Oc3ccccc3)C2)C1 | – | -46.3% (inactive) |
| N#CC(C#N)=Cc1cc(O)c(O)c([N+](=O)[O-])c1 | – | 8.15% (inactive) |
| O=C(OCC1O[C@@H](OC(=O)c2cc(O)c(O)c(O)c2)[C@@H](OC(=O)c2cc(O)c(O)c(O)c2)[C@@H](OC(=O)c2cc(O)c(O)c(O)c2)[C@@H]1OC(=O)c1cc(O)c(O)c(O)c1)c1cc(O)c(O)c(O)c1 (stereo not given in full) | – | -42.8% (inactive) |
| c1ccc(Cc2nn3c(Cn4cnc5ccccc54)nnc3s2)cc1 | – | -70.4% (inactive) |
| CC(C)(C)C(O)(CCc1ccc(Cl)cc1)Cn1cncn1 (stereo not given) | – | 9.38% (inactive) |
| CC(C)=CCC[C@]1(C)[C@@H](CC=C(C)C)C[C@@]2(CC=C(C)C)C(=O)[C@]1(C(=O)C(C)C)C(=O)C(CC=C(C)C)=C2O | – | -64.9% (inactive) |
| CC(C)Oc1ccc(NC(=O)c2cc3ccccc3o2)cc1 | 2.51 µM (active) | – |
| CC(=O)c1c(O)c(C)c(O)c(Cc2c(O)c3c(c(C(=O)/C=C/c4ccccc4)c2O)OC(C)(C)C=C3)c1O | inactive | – |
| CCCCCCCCCc1ccc(OCCOCCOCCOCCOCCOCCOCCOCCOCCO)cc1 | – | -96.9% (inactive) |
| COc1cccc(C(=O)Nc2ccc(-c3cc(C(F)(F)F)nn3-c3ccccc3)cc2)c1 | – | -70.6% (inactive) |
| NCC[Se][Se]CCN | – | -13.3% [at 9.22 µM] (inactive) |
| Cn1c(=O)oc2cc(S(=O)(=O)N3CCC(C(=O)Nc4ccc(OC(F)(F)F)cc4)CC3)ccc21 | – | -41.6% (inactive) |
| Cc1ncoc1C(=O)NCCC(c1ccccc1)c1ccccc1 | – | -50.5% (inactive) |
| CO[C@@H]1C[C@@H](C[C@H]2CC[C@H](C)[C@@H]([C@@H](C)C(=O)O)O2)O[C@]2(O[C@](C)([C@H]3CC[C@@](C)(C4OC([C@H]5O[C@@](O)(CO)[C@H](C)C[C@@H]5C)C[C@@H]4C)O3)C[C@H]2C)[C@@H]1C (stereo not given in full) | – | -100% (inactive) |
| CC(C)(C)c1ccc(OC(=O)N2CCCCC2)cc1 | 12.6 µM (active) | – |
| CC[C@]1([C@H]2O[C@@H]([C@@H]3O[C@](O)(CO)[C@@H](C)C[C@H]3C)C[C@H]2C)CC[C@@H]([C@]2(C)CC[C@@]3(C[C@@H](O)[C@@H](C)[C@@H]([C@H](C)[C@H](OC)[C@H](C)C(=O)O)O3)O2)O1 | – | -29.3% [at 20.6 µM] (inactive) |

— PubChem BioAssay AID1458 (National Center for Advancing Translational Sciences (NCATS), 2008)
